Only some compounds are listed: those with a hit (about 3.5% of all), similar ones and a draw of the others.
TEAD-YAP block = TEAD-YAP interaction inhibition, primary screen, TEAD-YAP interaction inhibitor project, luminescence, HEK-TIYL cells | TEAD-Gal4/YAP UAS-luciferase luminescence | inhibition, % at 9.12 µM | 1.4% of 640,000 active; in the data active = inhibition above about 32%
MITF primary = MITF inhibitors, primary screen, biochemical, AlphaScreen, human. Microphthalmia-associated transcription factor (Homo sapiens), O75030. AlphaScreen MITF homodimerization, bead proximity signal. inhibition, % at 2.6 µM. 0.91% of 650,000 active; in the data active = inhibition above about 50%
FBW7 act = FBW7 E3 ligase activators, primary screen, biochemical, AlphaScreen, human; normalized activity (activation), % at 26.1 µM; F-box/WD repeat-containing protein 7 (Homo sapiens), Q969H0; 0.13% of 650,000 active; AlphaScreen FBW7–phospho-cyclin E peptide binding, activator screen; in the data active = normalized activity above about 1.9%;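 note: purified mutant Fbw7 with reduced substrate affinity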
GPR151 ag = activators of human GPR151, primary screen, cell-based, PathHunter beta-arrestin, luminescence; PathHunter beta-arrestin GPR151 cells; AID 1508602, 2020; activation, % at 11.2 µM; 1% of 650,000 active; in the data active = activation above about 4.9%
Target sequence (Q8TDV0 whole entry, looked up): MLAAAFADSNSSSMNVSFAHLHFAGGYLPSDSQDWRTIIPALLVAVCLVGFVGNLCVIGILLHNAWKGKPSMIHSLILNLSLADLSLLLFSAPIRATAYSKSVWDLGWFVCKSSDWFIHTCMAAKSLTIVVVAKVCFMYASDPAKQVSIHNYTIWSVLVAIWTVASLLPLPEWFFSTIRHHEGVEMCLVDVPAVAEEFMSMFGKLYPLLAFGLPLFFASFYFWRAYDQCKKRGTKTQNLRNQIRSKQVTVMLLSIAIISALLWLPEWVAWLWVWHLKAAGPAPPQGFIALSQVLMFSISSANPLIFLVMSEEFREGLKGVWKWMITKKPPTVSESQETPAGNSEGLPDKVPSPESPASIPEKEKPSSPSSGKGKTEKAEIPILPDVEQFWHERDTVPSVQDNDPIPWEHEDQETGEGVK
Numbers stand for hits; n = inactive.

SMILES	TEAD-YAP block	MITF primary	FBW7 act	GPR151 ag
CC1CCCCN1c1ncnc(N)c1[N+](=O)[O-] (stereo unspecified)	42	n	n	n
CC(NCCN1CCNCC1)c1cc(C(C)(C)C)cc2c1CCC2(C)C (stereo unspecified)	64	n	n	n
Cc1ccc(S(=O)(=O)NCc2ccncc2)cc1C	41.0	n	n	n
COc1ccc(NC(=O)Nc2cc(C)ccn2)cc1	41.0	n	n	n
Cc1ccc(NC(=O)/C(=C/c2ccc(N(C)C)cc2)NC(=O)c2ccccc2F)cc1Cl	n	n	n	n
COc1cc(C(=O)/C=C/Nc2cccc(O)c2)cc(OC)c1OC	37.7	n	n	n
Cc1cccc(Nc2nc(N3CCOCC3)c3ccccc3n2)c1	37.8	n	n	n
COc1cccc(C(=O)Nc2cccc(Nc3ccc(-c4cccnc4)cn3)c2)c1	n	n	n	n
N#Cc1cc2c(N)c(C(=O)c3ccc4c(c3)OCO4)sc2nc1N	n	n	5.1	n
Cc1cc2c(cc1S(=O)(=O)NC1CCCC(C)C1C)OCC(=O)N2 (stereo unspecified)	n	n	n	n
COc1cc(CNc2nccn3c(-c4ccc5ccccc5c4)cnc23)cc(OC)c1OC	n	n	2.0	n
CCOc1ccc(N(CCC#N)C(=O)CCl)cc1	46.4	n	n	n
Cc1noc(C)c1C(=O)Nc1ccccc1C(=O)N(NC(=O)Nc1ccccc1)C(C)(C)C	n	n	n	n
Fc1ccccc1Nc1nc(NCc2ccccc2)c2ccccc2n1	47	n	n	n
COc1cc(/C=N/NC(=O)c2ccccc2NC(=O)c2ccc([N+](=O)[O-])cc2)ccc1O	72	n	n	n
c1ccc(-c2cnc3c(Nc4ccc5[nH]ccc5c4)nccn23)cc1	n	n	n	n
CC1CCCCN1C(=O)C1CCCCN1S(=O)(=O)c1ccccc1[N+](=O)[O-] (stereo unspecified)	n	n	n	n
N#Cc1ccc(NC(=O)c2cc(-c3ccc(Cl)cc3)on2)cc1	n	n	n	n
c1ccc(-c2nc3ccc(Cc4ccc5nc(-c6ccccn6)[nH]c5c4)cc3[nH]2)nc1	34	n	n	n
CCOc1ccc(CN2CCc3nnc(CCNC(=O)C4CCCCC4)n3CC2)cc1	n	n	n	n
COc1ccc(NC(=O)CSc2ncn[nH]2)cc1	n	n	n	n
Cc1cc(Br)ccc1S(=O)(=O)N1CCOCC1	n	n	n	n
COc1ccc(NC(=O)Cc2ccc(F)cc2)c(C)c1	n	n	n	n
CC(C)(C)OC(=O)NC(CCNC=C1C(=O)OC(C)(C)OC1=O)C(=O)O (stereo unspecified)	n	71	n	n
Nc1ccc(O)c(-c2nc3cc(N)ccc3o2)c1	n	n	n	n
SMILES	TEAD-YAP block	MITF primary	FBW7 act	GPR151 ag
CC(=O)Nc1cccc(NC(=S)Nc2ccc(S(N)(=O)=O)cc2)c1	n	n	n	n
CSc1ccc(CC(=O)N2CCc3nnc(CNC(=O)C4CCOC4)n3CC2)cc1 (stereo unspecified)	n	n	n	n
O=C1c2ccccc2-c2c(Nc3ccccc3)c(=O)[nH]c3cccc1c23	49	n	n	n
Cc1cc(NCCOc2ccccc2)nc(Nc2ccc(N3CCOCC3)cc2)n1	42.9	n	n	n
O=C(Cc1ccccc1F)Nc1ccc2c(c1)CN(C(=O)c1csnn1)CC2	n	n	n	n
Cc1ccc(-c2ncn(-c3ccc(Nc4ncc(F)c(-c5cnn(C)c5)n4)cc3)n2)cn1	46	n	n	n
O=C1CC(C23CC4CC(CC(C4)C2)C3)=NN1c1ccccc1	33	n	n	n
NC(=O)Cn1cnc2scc(-c3cccc([N+](=O)[O-])c3)c2c1=O	n	n	n	n
COc1ccccc1/C=N\N=C(/N)c1ccccn1	55.8	n	n	n
O=C(Nc1ccc(Nc2cc(-n3ccnc3)ncn2)cc1)C(c1ccccc1)c1ccccc1	n	n	n	n
Cc1cccc(NC(=O)CSCCO)c1C	n	n	n	n
CC(C)[C@H](NC(N)=O)C(=O)NCc1ccc(F)cc1	n	n	n	n
COc1ccccc1-c1nnc(SCCN2CCCCC2)n1C	n	n	n	n
CCOc1ccccc1CN1CCOc2ccc(C(O)c3ccncc3)cc2C1 (stereo unspecified)	n	n	n	n
NC(=O)c1cc2ccc(O)cc2oc1=Nc1ccc(-c2ccccc2)cc1	n	n	n	n
CCN(CC)c1ccc(/C=C/C23NC(=O)CCN2c2ccc(C)cc2C3(C)C)cc1 (stereo unspecified)	51.8	n	n	n
COc1ccc(CNC(=O)CCS(=O)(=O)c2ccc3c(c2)n(C)c(=O)c(=O)n3C)cc1	n	n	n	n
Nc1ccc2oc(-c3ccc4nc[nH]c4c3)nc2c1	61	n	n	n
COc1cc(/C=C\C(=O)Nc2c3c(nn2-c2ccc(F)cc2)CS(=O)(=O)C3)cc(OC)c1OC	n	n	n	n
NC(Cc1ccccc1)c1nc2ccc(-c3cncc4ccccc34)cc2[nH]1 (stereo unspecified)	n	n	n	n
Cc1sc2nc(SCC(=O)NC3CCCC3)nc(N)c2c1C	n	n	n	n
Cn1c(-c2ccccc2)c(C(C[N+](=O)[O-])c2ccco2)c2ccccc21 (stereo unspecified)	54	n	n	n
CCCCC(=O)N/N=C(\C)CC(=O)Nc1cccc(OC)c1	44	n	n	n
COc1ccc(-c2nc3ccccc3c(=O)n2NC(=O)C2CCC(C(C)(C)C)CC2)cc1OC (stereo unspecified)	n	n	n	n
Cc1noc(C)c1-c1nc(Nc2ccc(N3CCOCC3)cc2)c2ncn(Cc3ccc(C(F)(F)F)cc3)c2n1	32	n	n	n
SMILES	TEAD-YAP block	MITF primary	FBW7 act	GPR151 ag
Oc1cccc(/C=N/NC(=S)N/N=C/c2cccc(O)c2O)c1O	n	n	n	n
Cn1cnnc1-c1ccc(Nc2nccc(-c3cncc(N4CCOCC4)c3)n2)cc1	33	n	n	n
CC(C)c1ccc(C(Nc2ccccn2)c2ccc3cccnc3c2O)cc1 (stereo unspecified)	63	n	n	n
COc1ccc(/C=N/NC(=O)COc2ccccc2C#N)cc1I	n	n	n	n
Cc1ccc(NC(=O)CCCOc2ccc(C(C)(C)C)cc2)c(Br)c1	n	n	n	n
COc1ccc(OC)c(C2CC(=O)c3c([nH]c(C(=O)OCCOC(C)C)c3C)C2)c1 (stereo unspecified)	45	n	n	n
O=C(Nc1nc2cc3c(cc2s1)OCO3)C1=COCCO1	52.0	n	n	n
CC(=O)c1ccc(NC(=O)CSc2ccc(F)cc2)cc1	n	n	n	n
Cc1ccc(S(=O)(=O)N2CC3c4ccccc4CCN3C2c2cn(S(=O)(=O)c3ccc(C)cc3)nc2-c2ccc(F)cc2)cc1 (stereo unspecified)	n	n	n	n
COc1ccc(S(=O)(=O)N2CCC(O)(c3cccnc3)CC2)cc1	n	n	n	n
